Reference: PubChem BioAssay

Each molecule was assayed against Luciferin 4-monooxygenase (Photinus pyralis) (UniProt P08659) (assay: firefly luciferase enzyme inhibitors, primary screen, biochemical, luminescence, purified enzyme, 2006 set (AID 1141;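 note: cell-free assay with purified firefly luciferase at 100 ng per well in PBS; test concentration not given here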)). Conditions: SteadyGlo luminescence, 30 min, higher = more signal, called active from +8 up or from −8 down.
Luciferin 4-monooxygenase (Photinus pyralis), sequence (P08659 whole entry, looked up): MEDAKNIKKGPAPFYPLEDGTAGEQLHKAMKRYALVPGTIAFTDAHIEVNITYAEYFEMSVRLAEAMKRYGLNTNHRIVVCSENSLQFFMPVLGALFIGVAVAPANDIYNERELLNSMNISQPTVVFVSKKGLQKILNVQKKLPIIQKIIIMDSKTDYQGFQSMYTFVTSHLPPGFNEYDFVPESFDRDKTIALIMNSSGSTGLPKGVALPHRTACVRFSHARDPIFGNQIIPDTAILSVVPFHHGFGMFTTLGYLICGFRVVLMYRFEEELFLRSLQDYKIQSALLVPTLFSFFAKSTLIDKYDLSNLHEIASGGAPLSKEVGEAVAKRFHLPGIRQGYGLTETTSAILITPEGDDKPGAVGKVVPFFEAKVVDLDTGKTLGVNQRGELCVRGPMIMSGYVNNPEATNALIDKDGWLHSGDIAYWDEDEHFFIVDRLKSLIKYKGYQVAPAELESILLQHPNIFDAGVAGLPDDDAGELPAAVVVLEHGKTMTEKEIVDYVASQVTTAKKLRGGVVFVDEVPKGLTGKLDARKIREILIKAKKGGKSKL

z-score, inactive:
C=CC[C@@H]1C=C[C@H](ON=C2c3cc(OC)ccc3O[C@H](c3cccc(OC)c3)[C@H]2O)[C@@H](CO)O1 -0.101
COCCOC(=O)N1C(=O)[C@@]2(c3cc(C#CCNC(N)=O)ccc31)[C@H](c1ccc(O)cc1)N1[C@H](c3ccccc3)[C@H](c3ccccc3)OC(=O)[C@H]1[C@@H]2C(=O)N1CCCCCCC1 0.629
CC(C)(C)N1C(=O)[C@H]2[C@H]3[C@H](O)[C@H](O)CC(=NOCc4ccccc4)[C@@H]3CC[C@H]2C1=O -1
O=C1C[C@]2(c3ccc([N+](=O)[O-])cc3)C(=O)N(CCN3CCOCC3)c3cc(CO)ccc3[C@H]2N1CC12CC3CC(CC(C3)C1)C2 0.959
CC[C@@H](c1ccccc1)n1c(=O)n2n(c1=O)[C@H]1[C@H](O)[C@@H]3O[C@@H]3C(=NOCC(C)C)[C@H]1CC2 0.292
O=C1[C@H]2[C@H]3[C@H](O)[C@H](O)CC(=NO[C@@H]4O[C@H](CO)[C@@H](O)[C@H](O)[C@H]4O)[C@@H]3CC[C@H]2C(=O)N1Cc1ccc2c(c1)OCO2 0.949
CC(C)=C1C(=O)C(c2ccccc2)=C2CN3C(=O)N(CCc4ccccc4)C(=O)[C@]3(Cc3ccc(F)cc3)[C@H]21 0.98
CO[C@@H]1COC(=O)CCC[C@@H](C)[C@H](OC)COC(=O)[C@H](Cc2ccccc2)NC(=O)CC=C[C@H]1C -0.418
Cc1ccc(F)cc1S(=O)(=O)N[C@@H]1CCN(Cc2ccc(CC(C)C)cc2)C1 0.886
CC(C)[Si]1(C(C)C)O[C@@H](c2ccccc2)c2cc(C3CC3)nc(-c3ccccc3)c21 -0.471
COC(=O)[C@@]1(Cc2ccc(F)cc2)[C@H]2c3cc(C(=O)N(C)C)n(Cc4ccc(OC)c(OC)c4)c3C[C@H]2CN1C(=O)c1ccccc1 1.22
CCOC(=O)CCN1C(=O)[C@H]2[C@H]3[C@H](O)C=CC(=O)[C@@H]3CC[C@H]2C1=O -0.371
C[C@H](c1ccccc1)N1C(=O)[C@H]2[C@@H]3C(=CC[C@H]2C1=O)C(=O)[C@H]1O[C@H]1[C@H]3O -1.47
CS(=O)(=O)CCOC(=O)C1=CC(CCCO)=CC(c2cccs2)N(Cc2cccc(OC(F)(F)F)c2)C=C1C(=O)OCCS(C)(=O)=O (stereo unspecified) -2.01
O=C1[C@H]2[C@H]3[C@H](O)[C@H](O)CC(=NO[C@@H]4O[C@H](CO)[C@@H](O)[C@H](O)[C@H]4O)[C@H]3CC[C@H]2C(=O)N1Cc1ccc2c(c1)OCO2 0.654
Cc1cc2c(nc1C)CCCN2CC(C)ON=C1[C@H]2CCn3c(=O)n(-c4ccccc4)c(=O)n3[C@H]2[C@H](O)[C@@H]2O[C@H]12 (stereo partly specified) 0.424
Cc1cc(C)c(-c2cc([C@H](C)ON=C3[C@H]4CCn5c(=O)n(-c6ccccc6)c(=O)n5[C@H]4[C@H](O)[C@@H]4O[C@H]34)on2)c(C)c1 0.154
COc1ccc([Si](C)(C)[C@@H]2[C@@H](CCO)O[C@]3(C(=O)N(Cc4ccc(NC(C)=O)cc4)c4ccccc43)[C@H]2C)cc1 0.377
c1ccc(C2NCCc3c2[nH]c2ccccc32)cc1 (stereo unspecified) 0.495
CC(=O)C[C@H](O)[C@@H](NC(=O)OC(C)(C)C)C(C)C 0.364
CO[C@H]1O[C@H](CO)[C@@H](OC(=O)Nc2ccc(C#N)cc2)[C@H](OC(=O)c2cc3ccccc3[nH]2)[C@H]1OC(=O)c1cc2ccccc2[nH]1 -2.01
CO[C@@H]1COC(=O)[C@@H]2CCCN2C(=O)[C@@H](C)COC(=O)[C@H](COCc2ccccc2)NC(=O)CC=C[C@H]1C 0.951
COc1ccc(O[C@H]2C=C[C@@H](c3ccccc3)O[C@@H]2COC(=O)CCC(C)=NO[C@H](C)c2cn([C@@H]3COC[C@H]3O)nn2)cc1 0.884
CC(CCC(=O)OC[C@H]1O[C@H](C#Cc2ccccc2)C=C[C@@H]1Oc1ccc(C)cc1)=NO[C@@H](C)c1cn([C@H](CO)Cc2ccccc2)nn1 0.991
CO[C@H]1COC(=O)[C@H](C)COC(=O)CC=C[C@@H](C)[C@H](OC)COC(=O)CC=C[C@@H]1C -1.59
CCc1cccc(NC(=O)O[C@H]2[C@H](OC(=O)Nc3ccc4c(c3)OCO4)[C@@H](OC(=O)Nc3ccc4c(c3)OCO4)[C@@H](OC)O[C@@H]2CO)c1 -7.34
CCOC(=O)C[C@H]1[C@H](OC(=O)c2cc3ccccc3oc2=O)[C@@H](NC(=O)c2ccc3ccccc3n2)c2cc(OCCCO)ccc2N1C(=O)c1ccccc1 0.497
CCN1C(=O)[C@H]2[C@H]3[C@H](O)[C@H](O)CC(=NOCC=C(C)CCC=C(C)C)[C@H]3CC[C@H]2C1=O -0.279
O=C1[C@H]2[C@H]3[C@H](O)[C@H](O)CC(=NOCc4ccccc4)[C@@H]3CC[C@H]2C(=O)N1C1CCCCC1 0.0264
CC(C)=CCCC(C)=CCON=C1[C@H]2CCn3c(=O)n(Cc4cc5c(cc4Cl)OCO5)c(=O)n3[C@H]2[C@H](O)[C@@H]2O[C@H]12 0.196
CCCNC(=O)OC[C@H]1O[C@H](CCON=C[C@@H](OC)[C@H](C)C=CCC(=O)OC)C=C[C@@H]1Oc1ccc(OC)cc1 -0.276
COC(=O)[C@H](C)NC(=O)[C@@H](C)CO 0.877
C=CCOC(=O)[C@H]1[C@@H]2C(=O)O[C@@H](c3ccccc3)[C@@H](c3ccccc3)N2[C@@H](c2ccc(OCCOC(=O)[C@H]3C[C@H]4C(=O)N5CCC[C@H]5C(=O)N4[C@H]3c3cccc(OCCO)c3)cc2)[C@]12C(=O)Nc1ccc(I)cc12 0.108
CCCCC(=C=CC[C@H](O)c1ccccc1OCCO)C[C@H](O)COCc1ccccc1 -0.676
COc1ccc(-c2ccc3c(n2)CCCN3CC(O)CN2CCCc3nc(C)c(C)cc32)cc1 (stereo unspecified) -1.2
C[C@H]1Cc2c(-c3ccccc3)nc3c(c2CO1)CN(CCOc1ccccc1)CC3 -1.41
